# Assay outcomes (PubChem BioAssay)
# This excerpt belongs to a sample that is enriched for hits.
# HIV RNase H inh – inhibitors of HIV-1 reverse transcriptase RNase H. P04585. RT-RNase H RNA/DNA duplex cleavage, fluorescence. inhibition, % at 10 µM. 65,000 compounds, 1.9% hits. AID 565; in the data active = inhibition above about 50%
# Hits are given with their value; – = inactive.
SMILES,HIV RNase H inh
COC(=O)CN1C(=O)C(O)(CC(=O)c2ccc(C)o2)c2ccccc21 (stereo unspecified),–
N#CC1=C(N)Oc2cc3c(cc2C1c1ccc(Cl)cc1)OCO3 (stereo unspecified),55
Cc1cc(C)c(C)c(OCC(=O)NCc2nc(-c3ccccc3)no2)c1,–
CCOC(=O)N1CC=C2C(C#N)=C(N)C(C#N)(C#N)[C@H](c3ccc(OCC)c(OCC)c3)[C@H]2C1,–
CCc1ccccc1NC(=O)CN1C(=O)C2CCCN2c2ncc(Cl)cc21 (stereo unspecified),–
Cn1c(=O)c2c(nc(Sc3n[nH]c(N)n3)n2Cc2ccccc2Cl)n(C)c1=O,–
COc1ccc(S(=O)(=O)N(CCCN2CCCC2=O)Cc2cc3cc(C)c(C)cc3[nH]c2=O)cc1,–
COc1ccc(NC(=O)CSc2nnc(CNc3ccc(F)cc3)o2)c(OC)c1,–
O=C1CN(C(=O)c2ccco2)C(c2ccccc2)c2cc(Cl)ccc2N1 (stereo unspecified),–
O=C(Nc1nnc(-c2ccccc2)o1)c1nc2ccccc2s1,66.2
CCOC(=O)/C=C/S(=O)(=O)c1ccc(NC(C)=O)cc1,50.3
CCN(CC)CCCN1C(=O)C(=O)/C(=C(/O)c2ccc3c(c2)CC(C)O3)C1c1cccnc1 (stereo unspecified),–
CNC(=O)c1cc2cc(Cl)cc(OC)c2oc1=O,–
N#Cc1c(N)nc2c(c1-c1cccnc1)CCCCC2,–
Cc1cc(C2=CC(C)(c3cc(C)oc3C)Nc3nc(C(F)(F)F)nn32)c(C)o1 (stereo unspecified),–
COc1ccccc1CN(Cc1ccco1)S(=O)(=O)c1ccc(-n2cnnn2)c(OC)c1,–
CCOCCn1c(SCCCc2ccccc2)nc2c1c(=O)[nH]c(=O)n2C,–
CCCC(=O)Nc1sc2c(c1C#N)CCCC2,–
CSc1nnnn1-c1ccc(C(=O)OCC(=O)N2CCOCC2)cc1,–
CC(=O)c1ccc(C(C)(C)c2ccc(C(C)=O)s2)s1,–
CCOC(=O)c1c(C)[nH]sc1=S,–
COc1ccc(-c2nnc(NC(=O)c3ccc(S(=O)(=O)N4CCCc5ccccc54)cc3)o2)cc1,52
O=C(c1ccc2c(=O)n(Cc3ccc4c(c3)OCO4)c(=S)[nH]c2c1)N1CCCCC1,61
CCC(C)c1ccc(O)c(NC(=O)c2ncn[nH]2)c1 (stereo unspecified),–
COCCn1c(CN2CCN(c3ccccc3F)CC2)nc2c1c(=O)n(C)c(=O)n2C,–
SMILES,HIV RNase H inh
CCNc1ccc(C(=O)OCC)cc1NC(=O)c1cccc(S(=O)(=O)N2CCOCC2)c1,–
COc1cccc2cc(-c3nnc(SCC(=O)Nc4cc(C(F)(F)F)ccc4Cl)n3N)oc12,64
O=C(CN1C(=O)C2C3C=CC(C3)C2C1=O)N1CCc2ccccc2C1 (stereo unspecified),–
Oc1cc(NCc2cccnc2)ccc1-c1nc2ccccc2o1,–
CCOC(=O)CSc1nc(N2CCOCC2)c2c(c1C#N)CC(C)(C)N(C)C2,–
COc1ccc(C)cc1-n1nnnc1SCC1CCCCO1 (stereo unspecified),–
O=C1C2ON(c3ccccc3)C(c3cccnc3)C2C(=O)N1c1ccccc1 (stereo unspecified),–
Cc1cc(Cl)ccc1OCC(=O)NCCC(=O)O,–
Cn1c(C(=O)N2CCN(c3ccccn3)CC2)cc2c(=O)n(C)c3ccccc3c21,–
CCCCNC(=O)CC(=O)Nc1ccccc1C(=O)O,–
O=C(Nc1nnc(CC(=O)N2CCCC2)s1)c1cnccn1,–
COc1ccc(S(=O)(=O)N(C)CC(=O)NCc2cccnc2)cc1C,–
CCOc1ccc(NC(=O)C2CSC(c3ccncc3)=N2)cc1 (stereo unspecified),–
O=C(CCCn1c(=S)[nH]c2cc3c(cc2c1=O)OCO3)N1CCN(c2ccccn2)CC1,–
COC(=O)c1ccc(Cn2nnc3c(sc4nc(N5CCOCC5)c5c(c43)CCCC5)c2=O)o1,–
Cc1sc2nc3c(C(=O)N4CCN(c5ncccn5)CC4)cccn3c(=O)c2c1C,–
CC(C)(C)NC(=O)c1ccccc1-c1nc(-c2ccccc2Cl)no1,–
CCCCCNC(=O)c1c(N)n(/N=C/c2ccco2)c2nc3ccccc3nc12,–
COc1ccc(N2C(=O)CCC(C(C)=O)=C2C)cc1,–
CCCCn1c(=O)c(C(=O)Nc2nc3ccccc3[nH]2)c(O)c2ccccc21,–
CC(=O)Nc1ccc(S(=O)(=O)N(Cc2ccco2)CC2CCCO2)cc1 (stereo unspecified),–
O=c1c(/C=N/O)c(Nc2ccccc2)nc2ccccn12,–
CCC(Sc1ccc(C(=O)O)cc1)C(=O)O (stereo unspecified),57.2
CCOCCn1c(SCc2c(F)cccc2Cl)nc2c1c(=O)[nH]c(=O)n2C,–
COc1ccc2c(C=Nc3c(C)n(C)n(-c4ccccc4)c3=O)c(O)n(Cc3ccco3)c(=O)c2c1,–
SMILES,HIV RNase H inh
Cc1cccc(N(C)S(=O)(=O)c2ccc3[nH]c(=O)c(=O)[nH]c3c2)c1,–
O=C1C(Cl)=C(N2CCCCCC2)C(=O)N1c1ccccc1,57
O=C(/C=N/O)NCCCn1ccnc1,–
CCN1CCN(Cc2nc3c(c(=O)n(C)c(=O)n3C)n2C(C)C(C)=O)CC1 (stereo unspecified),–
O=C(OCc1nnc(-c2ccccc2)o1)C1CCN(S(=O)(=O)c2cccs2)CC1,–
Cc1oc(-c2ccc(Cl)cc2)nc1CN1CCC(C(=O)N2CCN(c3ccccn3)CC2)CC1,–
CC(C)CC(C(=O)Nc1oc(-c2ccco2)c(-c2ccco2)c1C#N)N1C(=O)c2ccccc2C1=O (stereo unspecified),62.1
O=C(CCCCCn1c(=S)[nH]c2cc3c(cc2c1=O)OCO3)N1CCN(Cc2ccccc2)CC1,67.6
CCOc1ccc(N2C(=O)CCC2=O)cc1,–
CCC(C)(C)n1nnnc1C(c1ccc2ncccc2c1)N1CCN2CCCC2C1 (stereo unspecified),–
O=C(Cn1cc(C(F)(F)F)ccc1=O)N1CCN(S(=O)(=O)c2ccc(Cl)cc2)CC1,–
COc1cccc(NC(=O)CSc2nc3c(c(-c4ccco4)c2C#N)CCCC3)c1,58.0
N#C/C(C(=O)c1ccccc1)=C1/SC=C(N)N1c1ccccc1,64
CCn1c(=NC(=O)CN2C(=O)CCC2=O)sc2c(OC)ccc(OC)c21,–
COc1ccc(C2C(C(=O)NCC3CCCO3)c3cc(OC)c(OC)cc3C(=O)N2C)cc1OC (stereo unspecified),–
CCOC(=O)C(NS(=O)(=O)c1ccc(Br)cc1)C(C)C (stereo unspecified),–
CN1C(=S)SC(C)(NO)C1(C)C (stereo unspecified),51
CCn1c(COc2cccc(OC)c2)nnc1SCC(=O)Nc1cccc(OC)c1,–
O=C(CSc1nnc(COc2ccc3c(c2)CCCC3)o1)Nc1ccc(F)cc1,58.9
O=C(Nc1nnc(C2CC2)o1)c1ccc(S(=O)(=O)N2CCCc3ccccc32)cc1,–
CC1CCCN(S(=O)(=O)c2ccc(C(=O)Nc3nnc(-c4ccccc4Cl)o3)cc2)C1 (stereo unspecified),–
CCOC(=O)CC(=O)CSc1nc2c(cc1C#N)CCCCC2,–
Cc1ccc(-n2cc(C(C)(C)C)[nH]c2=S)cc1,–
CC(=O)C1=C(C)NC(C)=C(C(C)=O)C1c1ccc(-c2ccccc2Cl)o1,–
CC1(C)CC(=NO)CC(C)(C)N1,–
SMILES,HIV RNase H inh
CCC(Sc1nc2cc3c(cc2c(=O)n1Cc1ccco1)OCO3)C(=O)Nc1ccccc1OC (stereo unspecified),–
Cc1nc2ccc(C(=O)O)cc2c2c1CC(C)S2 (stereo unspecified),63.2
CC(=O)Nc1c(C(=O)O)oc2ccccc12,56
COc1ccc(OC)c2[nH]c(=O)c(CCNC(=O)C3CCCCC3)cc12,–
CC1CC(c2ccccc2)n2nc(NC(=O)c3ccco3)nc2N1 (stereo unspecified),–
CCOC(=O)c1c(NC(=O)CN2CCOCC2)sc2c1CC(C)(C)OC2,–
COC(=O)c1ccc2c(c1)NC(=O)C(N1CCCC1)S2 (stereo unspecified),–
